In PubChem BioAssay AID720650 (Broad Institute, 2013):
Unmarked numbers belong to inactive results. The source made the active and inactive calls. The rule behind the calls is not given here.

Assay: C difficile toxins, biochemical counterscreen, UDPG substrate absence, confirmatory dose response (AID 720650)
Settings: series mostly up to 19.5 µM

| SMILES | AC50 |
| --- | --- |
| O=C(NCc1ccccc1)[C@@H]1CCCN1C(=O)[C@@H]1CCCN1C(=O)c1cccs1 | inactive |
| O=C(NC(=S)Nc1ccc(O)cc1)c1ccccc1Cl | 13.3 µM (active) |
| CC(C)NC(=O)N1CC[C@@H]2[C@H]1c1cc(-c3ccccc3)ccc1N(C)[C@H]2CO | 5.77 µM (active) |
| CC1CC(=O)N(c2ccc(NCCc3ccc(O)cc3)c([N+](=O)[O-])c2)C1=O (stereo not drawn) | inactive |
| COc1ccccc1CNC(=O)CN(c1ccc(C)cc1)S(=O)(=O)c1c(C)n[nH]c1C | inactive |
| O=C(CC(=O)N/N=C/c1ccc(O)cc1)N/N=C/c1ccc(O)cc1 | 9.03 µM (active) |
| Cc1cc(C)c(S(=O)(=O)c2ccc(Cl)cc2C)c(Cl)n1 | > 39 µM |
| Cc1ccc(-c2cc(C(=O)OC3CCOC3=O)c3ccccc3n2)c(C)c1 (stereo not drawn) | inactive |
| O=c1c(OC2OC(CO)C(O)C(O)C2O)c(-c2ccc(O)c(O)c2)oc2cc(O)cc(O)c12 (stereo not drawn) | inactive |
| COc1cccc(C(=O)COC(=O)c2ccc(NC(=O)c3ccccc3)cc2)c1 | inactive |
| CCN1CC(CNCc2cn(-c3ccc(OC)cc3)nc2-c2ccccc2Cl)CC1=O (stereo not drawn) | inactive |
| COc1ccccc1OCC(=O)Nc1ccc(-c2nnc(-c3ccco3)o2)cc1 | > 39 µM |
| CCOc1ccc(C(CC(=O)O)NC(=O)C23CC4CC(CC(C4)C2)C3)cc1OC (stereo not drawn) | inactive |
| CCn1cc(C(=O)O)c(=O)c2cc(F)c(N3CCN(C(=S)NC(=O)c4ccccc4Br)CC3)cc21 | inactive |
| N#C/C(=C\c1ccc(N2CCOCC2)o1)C(=O)Nc1ccc(O)cc1 | inactive |
| CC[C@H](C)[C@@H]1NC(=O)c2cc([N+](=O)[O-])cc(I)c2NCC[C@@H](C(N)=O)NC(=O)[C@H](CCCN=C(N)N)NC1=O | inactive |
| Cn1ncc(Br)c1C(=O)N/N=C/c1cccc(OC2CSC2)c1 | inactive |
| O=C(NNc1ccc(-c2csnn2)cc1)c1ccccc1C(F)(F)F | 0.432 µM (active) |
| Nc1ccc(N=Nc2ccc(O)cc2)c(N)n1 | 7.86 µM (active) |
| Nc1nc(Cl)cc(NCCc2ccc(O)cc2)n1 | 21.8 µM (active) |
| CC(=O)C1=CCC(c2ccc(C)cc2)N(S(=O)(=O)c2ccc(C)cc2)C1 (stereo not drawn) | > 39 µM |
| CCOc1ccccc1/C=C/c1onc(C)c1S(=O)(=O)N1CCC(C(=O)N2CCCCCC2)CC1 | inactive |
| COC(=O)C[C@H]1CC[C@@H]2[C@@H](COc3ccc(NC(=O)c4cccc(OC)c4)cc3C(=O)N2C)O1 | inactive |
